# PMC4336329 (PLoS ONE, 2015)
# In all, about 310,000 compounds went through this assay and about 14,000 (4.5%) showed an effect of 50% or more. Effects have a minus sign here. The full list was thinned out, with strong results kept by preference.
# Biological target: human ether-à-go-go-related gene (hERG) potassium channel (human, UniProt Q12809)
# Test: primary screen, population patch clamp on CHO cells stably expressing hERG; higher = less effect of the substance
# 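Also: peak tail current of the secondary pulse compared with the same well before compound.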
# Sequence of human ether-à-go-go-related gene (hERG) potassium channel (Q12809 whole entry, looked up): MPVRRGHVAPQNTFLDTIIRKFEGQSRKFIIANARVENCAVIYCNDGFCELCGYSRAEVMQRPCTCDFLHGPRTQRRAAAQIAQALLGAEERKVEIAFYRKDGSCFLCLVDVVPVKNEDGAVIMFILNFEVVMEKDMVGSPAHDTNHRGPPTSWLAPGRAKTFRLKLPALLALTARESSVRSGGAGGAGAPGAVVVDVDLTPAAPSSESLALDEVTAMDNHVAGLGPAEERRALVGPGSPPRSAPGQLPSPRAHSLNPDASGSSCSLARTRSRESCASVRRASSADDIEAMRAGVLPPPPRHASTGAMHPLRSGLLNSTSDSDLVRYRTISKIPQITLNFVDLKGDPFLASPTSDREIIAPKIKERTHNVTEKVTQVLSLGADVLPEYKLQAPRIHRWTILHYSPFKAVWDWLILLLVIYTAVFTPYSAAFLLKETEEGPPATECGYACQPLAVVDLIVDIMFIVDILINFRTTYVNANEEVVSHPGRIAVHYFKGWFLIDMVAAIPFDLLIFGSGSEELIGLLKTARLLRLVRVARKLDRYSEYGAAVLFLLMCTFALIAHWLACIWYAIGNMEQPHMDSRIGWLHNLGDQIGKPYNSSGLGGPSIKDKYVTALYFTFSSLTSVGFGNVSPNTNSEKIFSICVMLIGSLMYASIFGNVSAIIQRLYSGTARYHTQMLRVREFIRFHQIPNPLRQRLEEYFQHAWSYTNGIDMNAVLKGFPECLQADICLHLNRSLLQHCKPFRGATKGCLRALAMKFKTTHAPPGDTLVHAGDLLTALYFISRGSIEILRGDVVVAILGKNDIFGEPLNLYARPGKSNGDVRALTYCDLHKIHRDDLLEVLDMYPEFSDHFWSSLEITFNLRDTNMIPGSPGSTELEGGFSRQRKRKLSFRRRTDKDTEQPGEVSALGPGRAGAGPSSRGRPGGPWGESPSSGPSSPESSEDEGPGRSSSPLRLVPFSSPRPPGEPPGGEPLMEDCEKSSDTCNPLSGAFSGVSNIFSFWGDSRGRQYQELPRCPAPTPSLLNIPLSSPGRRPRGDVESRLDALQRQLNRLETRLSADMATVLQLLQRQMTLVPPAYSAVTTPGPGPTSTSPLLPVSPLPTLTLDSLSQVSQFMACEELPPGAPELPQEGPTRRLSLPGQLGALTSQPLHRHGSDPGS
row,SMILES,"hERG current change (%, negative = inhibition) at 10uM [%]"
1,CCOC(=O)N1CCN(C(=S)NC(=O)c2cc(Br)ccc2Cl)CC1,3.59
2,CCCCNC(=O)[C@H](Cc1c[nH]c2ccccc12)NC(=O)c1ccccc1Cl,-8.26
3,Fc1ccc2nc(C3CCCCN3Cc3nc(CC4CC4)no3)[nH]c2c1 (stereo not shown),0.821
4,CC(C)CN(CC(C)C)c1ccc(C=C2C(=O)NC(=S)NC2=O)cc1[N+](=O)[O-],9.99
5,COc1ccc(COC(=O)Nc2c(SC)nsc2SC)cc1,11.5
6,Cc1cc(-c2nn(-c3ccccc3F)cc2CN2CCN(c3ccncc3)CC2)c(C)s1,-94.3
7,CCOC(=O)c1ccccc1N/C=C/C(=O)c1cccs1,-14.9
8,CCOc1ccc(NC(=O)c2ccc(N3CC4CC(C3)c3cccc(=O)n3C4)c(N)c2)cc1 (stereo not shown),-21.7
9,COc1cc(CN2CCC(n3nccc3NC(=O)C3CCOC3)CC2)ccc1F (stereo not shown),-6.78
10,Cc1cc(C)cc(NC(=S)NC2CC3CCC(C2)N3Cc2ccco2)c1 (stereo not shown),-71.5
11,COc1ccc(-n2c(Cc3cccn3C)nnc2SCC(=O)Nc2ccc(C)cc2)cc1,-26.4
12,CC(C)c1ccc(NC(=O)CSc2nc(=O)n(CCN3CCOCC3)c3c2CCC3)cc1,-41.5
13,COc1ccc(CN2CCN(C(=O)c3cccc4ccccc34)CC2)c(OC)c1OC.O=C(O)C(=O)O,11.9
14,Cc1cc(C)c2nc(N3CCC(C(=O)N4CCCC4)CC3)sc2c1,-67.7
15,O=C(CC(c1ccccc1)c1ccccc1)NCCOCc1ccccc1,-12.6
16,CCOC(=O)c1c(-c2ccc(C)s2)csc1N,7.8
17,CCc1ccc(NC(=O)C(=O)NCCN2CCN(S(C)(=O)=O)CC2)cc1,20.5
18,CCCC(=O)c1ccc(N2CCN(C(=O)c3ccc(Br)cc3)CC2)c(F)c1,2.35
19,O=C(NCCN1C(=O)S/C(=C\c2cccnc2)C1=O)c1cccc(OC(F)F)c1,-48.7
20,CCCOc1cc(C)c(S(=O)(=O)NC2CC(C)(C)NC(C)(C)C2)cc1C,-15
21,Cc1nc2ccc(S(=O)(=O)NC(C(=O)N3CCCC3)C(C)C)cc2s1 (stereo not shown),7.12
22,Cc1cccc(C)c1-n1nnnc1C1(Nc2ccccc2)CCCCC1,-4.36

row,SMILES,"hERG current change (%, negative = inhibition) at 10uM [%]"
1,CN(Cc1ccccc1)C(=O)c1nc2ccccn2c1CNCCOc1cccnc1,-31
2,C#Cc1ccc([C@@H]2C=C(C(=O)NC3CC3)O[C@H](OCC)[C@H]2CCCO)cc1,-35.2
3,CC1CCN(S(=O)(=O)c2ccc(NC(=O)CN3CCCCCC3)cc2)CC1,-31.2
4,CN(Cc1ccccc1)S(=O)(=O)c1ccc(Cl)c(C(=O)O)c1,9.33
5,Cc1ccccc1-n1nc(C)c2c1N=C1C(Cl)=CC(Cl)=CN1C2c1ccc(C(=O)O)cc1 (stereo not shown),11.9
6,O=c1c(C=NCC2CCCO2)c(-c2ccccc2)[nH]n1-c1ccc([N+](=O)[O-])cc1 (stereo not shown),7.58
7,COc1ccc(Nc2nc(N3CCN(C)CC3)nc3ccccc23)c(OC)c1,-75.4
8,COCCCNC(=O)COc1ccc(Br)cc1Cl,-7.88
9,COC(=O)N/N=C/c1ccc(-c2ccc(C)c(Cl)c2)o1,-6.4
10,COc1cc(OC)cc(C(=O)N(Cc2cc3cc(C)ccc3[nH]c2=O)C(C)C)c1,-7.49
11,COc1ccc(OC)c(NC(=O)COC(=O)CN2C(=O)NC3(CCCC3)C2=O)c1,7.58
12,CCCc1nc2c(C)cc(C)cc2c(N)c1CC,-59.2
13,CC(=O)c1cccc(CN2CCC(CO)(CCOc3ccccc3)CC2)c1,-41.5
14,Cc1ccc(NC(=O)COC(=O)CCc2ccccc2)c(Cl)c1,27.1
15,Cc1[nH]c2ccc(Br)cc2c(=O)c1CN1CCCCCC1,-64.3
16,CC(=O)NC1CC2CCCC(C1)N2Cc1ccc(C)cc1 (stereo not shown),-30.5
17,COc1cccc(OC)c1C(=O)Nc1c(C(=O)N2CCN(C)CC2)oc2ccccc12,-29.1
18,COc1ccc(-c2nn(-c3ccccc3)cc2/C=N/N2C(=O)CSC2=S)cc1,-6.34
19,S=C(Nc1ccccc1)Nc1nc2ccccc2n1CCOc1ccc(Br)cc1,11.6
20,Clc1ccc(/C=N/N2CCN(Cc3ccccc3Cl)CC2)cc1,14.9
21,N=c1c2c(-c3ccccc3)c(-c3ccccc3)n(Cc3ccccc3)c2ncn1CCCn1ccnc1,-71.2
